Among all 320,000 compounds or so, about 1,700 (0.53%) were called active. The entries come from a sample that favours actives as a whole. Unmarked numbers belong to inactive results.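 How the source made its calls: active means inhibition above the campaign mean of all compounds plus 3 SD (cut at about 26% in these data); inactive means the rest.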

Here are results for 60 molecules from PubChem BioAssay AID2130 (The Scripps Research Institute Molecular Screening Center, 2009).

For this test, the target named is Protein phosphatase methylesterase 1 (Homo sapiens) (UniProt Q9Y570). The test is described as follows: human PME-1 methylesterase blockers – biochemical, fluorescence polarization, FP-Rh probe, HTS, primary screen (AID 2130).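 Further: competitive labeling of PME-1 active site by serine hydrolase directed probe; 0% = PME-1 with DMSO and 100% = wells lacking PME-1 enzyme; inhibitors block probe labeling so polarization falls and inhibition rises.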 The conditions noted are these: recombinant PME-1, FP-Rh probe fluorescence polarization; at 5.9 µM; active compounds read high. Background: Fluorescence polarisation rises when a labelled molecule tumbles more slowly, as on binding a larger partner.
Chain of Protein phosphatase methylesterase 1 (Homo sapiens) (Q9Y570 whole entry, looked up): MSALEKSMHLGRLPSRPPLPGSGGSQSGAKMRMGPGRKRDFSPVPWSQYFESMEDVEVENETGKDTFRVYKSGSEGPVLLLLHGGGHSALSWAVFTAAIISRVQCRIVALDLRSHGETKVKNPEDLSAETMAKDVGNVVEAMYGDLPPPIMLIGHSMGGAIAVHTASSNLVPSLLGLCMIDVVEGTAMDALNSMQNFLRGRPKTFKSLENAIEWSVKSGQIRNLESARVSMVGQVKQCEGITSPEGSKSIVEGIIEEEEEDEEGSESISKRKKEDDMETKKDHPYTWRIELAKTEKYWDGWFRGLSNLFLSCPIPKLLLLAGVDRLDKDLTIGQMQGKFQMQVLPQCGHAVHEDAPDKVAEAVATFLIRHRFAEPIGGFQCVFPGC
On to `COc1ccccc1-c1sc2ccccc2c1-c1ccc(C(C)=O)cc1`, for which the inhibition (as a rule, the change of the read-out against control, counted positive when it falls) is 33.6% (active). Turning to `Cc1nc(NC(=O)c2cccc(Cl)c2)sc1-c1csc(Nc2cccc(Cl)c2)n1`, the inhibition was 32.1% (active). Take `CC(C)(C)C(=O)N(Cc1ccccc1)c1ccccn1`: the inhibition was -3.74%. Take `CCC(C(=O)NC1CCCC1)N(C(=O)Cn1nnc(-c2ccc(C)o2)n1)c1ccc(OC)c(OC)c1` (stereo not given): the inhibition is 2.08%. For `CCCCN1C(N)=NC[C@@H]1CC1CCCCC1` the value was -2.94%; for `O=C(NCc1cccs1)C1CCN(S(=O)(=O)c2ccc(Cl)cc2)CC1`, 49.3% (active). Next, `CCc1nnc(NC(=O)c2cccc(S(=O)(=O)N(C)c3ccc(OC)cc3)c2)s1`: -0.95%; `COc1ccc(Cn2nnc3c(=O)[nH]c(C4CCN(C(=O)c5ccccc5Cl)CC4)nc32)cc1`: 10.2%. For `O=C(Nc1ccc(OC(F)(F)F)cc1)c1ccc2c(c1)no[n+]2[O-]` the value was 32% (active); for `CCOC(=O)Cc1c(C)nc2c(C#N)c(C)nn2c1C`, -0.83%; for `COc1ccc(NC(=O)[C@H](NC(=O)[C@@H]2Cc3ccccc3CN2)c2ccccc2)cc1`, -3.82%. Turning to `Cc1cccc(COc2ccccc2/C=N/Nc2ccc([N+](=O)[O-])cc2)c1`, the inhibition is 11.9%.

With `FC(F)(F)c1nc2ccccc2nc1N/N=C/c1ccc(Cl)cc1`, the inhibition was 2.4%. As for `Clc1ccc(-c2cc(COc3ccccc3)no2)cc1Cl`, the inhibition is -8.92%. For `COc1ccccc1-c1sc2ccccc2c1-c1ccc(Br)nc1` the value was -9.82%; for `N#Cc1c(C(F)(F)F)cc(-c2cccs2)nc1N1CCCCC1`, 2.44%; for `CCc1noc(C)c1C(=O)Nc1nc2ccc(OC)cc2s1`, 2.67%. `Cc1ccc(C2Nc3cccc4cccc(c34)N2)cc1`: the inhibition was 1.72%. Next, `Cc1ccccc1N1CC(C(=O)Nc2ccc3c(c2)OCO3)CC1=O` (stereo not given): 0.7%; `CCOC(=O)[C@H]1CCC[C@@H](NS(=O)(=O)c2ccc(NC(C)=O)cc2)C1`: 1.52%. Consider `CCc1ccc(C(=O)CSc2nnc(C)c(=O)[nH]2)cc1`, for which the inhibition is -6.05%. In the case of `CCc1nc2nc(C)c(NS(=O)(=O)c3ccc4c(c3)CCCC4)c(=O)n2[nH]1`, the inhibition was 3.49%. On to `CCOC(=O)c1c(C)oc(C)c(C(=O)OCC)c1=O`, for which the inhibition is 2.67%. Next, `CCc1cccc(CC)c1NC(=O)COc1ccccc1C(=O)c1cc(C#N)c(=O)n(C2CCCCC2)c1`: 26.5% (active); `COc1ccnc(Oc2ccccc2)c1-c1ncn[nH]1`: 3.26%.

On to `Cc1cc(C(=O)OCC(=O)Nc2ccc(F)c(F)c2)c(C)o1`, for which the inhibition is -2.42%. Regarding `Cc1nc(N=C(N)N)nc2c(C)cccc12`, the inhibition is -4.31%. As for `COc1cccc(NC(=O)Nc2nnc(N3CCCCC3C)s2)c1` (stereo not given), the inhibition was 43.8% (active). Next, `Cc1ccc(-c2ccnc3[nH]n(-c4ccccc4)c(=O)c23)cc1`: -2.99%. Next, `COc1ccc(F)cc1C(=O)COC(=O)c1n[nH]c(=O)c2ccccc12`: 2.97%. In the case of `C/C=C/C(=O)Nc1ccc(N2CCN(c3ccc(C(F)(F)F)cn3)CC2)nc1`, the inhibition is -7.12%.

For the molecule `COc1ccc(C2Nc3ccccc3C(=O)N2c2ccc(F)cc2)cc1Cn1nnc2ccccc21` (stereo not given), the inhibition is 30.4% (active).

`COc1ccc2nc(Nc3nc4cc5c(cc4s3)OCCO5)sc2c1`: the inhibition was 92.8% (active).

Take `COc1ccccc1C(=O)NC(CCSC)C(=O)NNC(=O)c1ccccc1C` (stereo not given): the inhibition was -6.59%. As for `Cc1ccc(Cl)c(OCC(=O)N2CCc3ccccc3C2)c1`, the inhibition is 2.04%.

For the molecule `O=C(Oc1ccc([N+](=O)[O-])cc1)c1ccc(Cl)c(S(=O)(=O)N2CCCCC2)c1`, the inhibition is -1.4%.

Consider `COC(C(=O)Nc1ccc(C(C)=O)cc1)c1ccccc1` (stereo not given), for which the inhibition was -5.79%. Take `COc1ccc(Nc2nc(-c3cccnc3)nc3ccccc23)cn1`: the inhibition was 0.55%. For `CC(=O)NC1=NN(C(C)=O)C(C)(c2ccc(Cl)s2)S1` (stereo not given) the value was -1.89%; for `COc1ccc2nc(NC(=O)c3ccc(Br)s3)sc2c1`, -12.8%. As for `COc1ccc(CN(C(=O)CSc2nnc(-c3ccc(OC)c(OC)c3)o2)c2ccc(F)cc2)cc1`, the inhibition was -0.21%. With `Cc1c(C(=O)N2CCCC2)c(S(=O)(=O)NCC(C)c2ccccc2)c(C)n1C` (stereo not given), the inhibition was 4.76%. Next, `COc1ccc(CC(=O)NC2CCSc3ccccc32)cc1OC` (stereo not given): 8.44%; `COc1ccc(/C=N/Nc2ncnc3sc4c(c23)CCCC4)cc1O`: 29.7% (active); `CCOC(=O)c1nc(Nc2ccc(C(=O)OC)cc2)c2ccccc2n1`: -3.8%. Next, `CC(=O)c1ccc(OCC(O)CN2CCN(S(=O)(=O)c3cccc(Br)c3)CC2)cc1` (stereo not given): 7.43%; `Cc1occc1C(=O)NC1CCCN(Cc2ccc(CC(C)C)cc2)C1` (stereo not given): 5.69%; `COCCOC(=O)c1sc(=S)n(CCOC)c1N`: 35% (active). For `CCN1CCN(C(=O)N[C@@H](C(=O)N[C@@H]2C(=O)N3C(C(=O)O)=C(CSc4nnnn4C)CS[C@H]23)c2ccc(O)cc2)C(=O)C1=O`, the inhibition is 1.33%. For `CSc1nc2nc(-c3cccc(C(F)(F)F)c3)ccn2n1`, the inhibition is -7.13%. Take `COC(=O)[C@H](C)NC(=O)Nc1ccc(OC(F)(F)F)cc1`: the inhibition is 0.46%. For `Oc1ccc(N=Cc2c(O)ccc3ccccc23)cc1` the value was 52.4% (active); for `COc1cccc(NC(=O)NCCN2CCCCC2)c1`, 0.47%.

For the molecule `COc1ccccc1C1C(C(N)=O)=C(C)Nc2nc(CCCO)nn21` (stereo not given), the inhibition is -0.55%. Turning to `O=S(=O)(Nc1ccccc1Cl)c1cccc2nsnc12`, the inhibition was -1.38%. For `CC(=O)Nc1nc(C)c(-c2csc(Nc3ccc(S(N)(=O)=O)cc3)n2)s1` the value was -2.64%; for `O=S1(=O)CCOC[C@H](CC2CCCCC2)N1Cc1ccc(F)cc1`, 1.92%. Take `COc1cc(OC)cc(C(=O)NNC(=O)CCOc2ccccc2OC)c1`: the inhibition is -2.05%. For `CC(=O)N1CC[n+]2c(-c3ccc([N+](=O)[O-])cc3)csc21` the value was -1.65%; for `FC(F)(F)c1cccc(-c2nc(COc3ccc(Cl)cc3Cl)no2)c1`, -0.04%.
